The values below come from PubChem BioAssay (NCATS).

Results filed as inconclusive are left out. The source made the active and inactive calls. Unless noted, calls follow the shape of the dose curve; as a rule, active = well fitted curve in the direction sought with a large enough effect; inconclusive = small, poorly fitted or top-dose-only effect, or another doubt; inactive = no such curve, though single readings can be large; an effect the other way counts as inactive or inconclusive.

Experiment [1] can be described thus: Validation of Assay for Modulators of Lamin A Splicing (AID 1459; active = well fitted curve in the direction sought with a large enough effect in the signal ratio; the % refers to the signal ratio;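 also: cells exposed to compound for two days before reading; 0% is about no effect; ratio rise marks activators and ratio drop marks inhibitors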). In outline:
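HeLa S3 lamin A-EGFP/DsRed2 stable clone, 600 cells/well, Opti-MEM 2% FBS; compounds by pin tool; 48 hrs, 37 °C/5% CO2; Acumen 488 nm scan, objects 10-100 um; GFP/RFP intensity ratio.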

Experiment [2] in a line: qHTS Assay for Lipid Storage Modulators (AID 1519; calls by dose curve; as to activity change, negative = inhibition: % is scaled to controls: 0 for no effect and ±100 for the full control effect). Particulars: Drosophila S3 cells, BODIPY lipid droplet/cell ratio, laser cytometry, cells loaded with oleic acid; for activity change, negative = inhibition: at 57.5 µM (top of the series). In a few lines:
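Cells seeded at 5,000 per well were treated with compounds over a concentration series and loaded with oleic acid (400 uM, as added). Lipid droplet fluorescence (488 nm excitation, 500-530 nm channel) was read by laser-scanning cytometry and normalized to 20 uM Triacsin C.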
In general terms: In qHTS, concentration-response curves come from the screen itself.

Experiment [3] in a line: Counterscreen for APE1 Inhibitors: Fluorescent Dye Displacement Validation Assay (AID 1707).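 Also: plate controls were ThO with dsDNA and no compound for no effect and ThO without dsDNA for full effect.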 In a few lines:
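Assay buffer: Tris-HCl pH7.5 with 50mM NaCl, 2 mM MgCl2, 0.01% Tween-20. Dye 250 nM, duplex 50 nM final. Readout: decrease in ThO endpoint fluorescence, 480 nm excitation, 540 nm emission.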
In general terms: A counterscreen serves to expose hits that act by an unwanted route or on another target.

For experiment [4], the target named is Endonuclease 4 (Escherichia coli (strain K12)) (UniProt P0A6C1). In words: Counterscreen for APE1 Inhibitors: qHTS Validation Assay for Inhibitors of Endonuclease IV (AID 1708). Also: % is scaled to controls: 0 for no effect and ±100 for the full control effect. In outline: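 Concentration-response counterscreen run identically to the APE1 assay: 15 min room-temperature preincubation of 2 nM enzyme with compound, reaction started with 50 nM quenched abasic DNA, progress taken from kinetic fluorescence.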

Experiment [5] in a line: qHTS for differential inhibitors of proliferation of Plasmodium falciparum line 7G8 (AID 1815).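 Also: parasite growth measured after three days of incubation.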 Also: potency is read from the fitted curve at half-maximal effect.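 As to activity change, negative = inhibition: plate controls were vehicle wells for no effect and reference inhibitor wells for full effect.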
A short description of experiment [6]: qHTS for differential inhibitors of proliferation of Plasmodium falciparum line GB4 (AID 1816).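 Also: parasite growth measured after 72 h incubation.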 Also: potency is read from the fitted curve at half-maximal effect.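 As to activity change, negative = inhibition: 0% = vehicle DMSO and -100% = reference inhibitor.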 Particulars: Potency: Plasmodium falciparum GB4 proliferation inhibition.
A short description of experiment [7]: qHTS for differential inhibitors of proliferation of Plasmodium falciparum line 3D7 (AID 1876).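 Also: parasite growth measured after three days of culture; 0% = vehicle wells and -100% = reference inhibitor wells.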
The nature of experiment [8]: qHTS for differential inhibitors of proliferation of Plasmodium falciparum line D10 (AID 1877).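 Also: parasites grown with compound for 72 h before DNA staining.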 Also: potency is read from the fitted curve at half-maximal effect.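 As to activity change, negative = inhibition: plate controls were vehicle wells for no effect and reference inhibitor wells for full effect.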
The nature of experiment [9]: qHTS for differential inhibitors of proliferation of Plasmodium falciparum line Dd2 (AID 1882).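 Also: plate controls were DMSO vehicle for no effect and 0.29 µM artemisinin for full effect; nearly all actives have a fitted effect of over 65% in size.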 Particulars: Potency: Plasmodium falciparum Dd2 proliferation inhibition. In a few lines: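 Dd2-infected erythrocytes (0.3% parasitemia, 2.5% hematocrit final) incubated with compound 72 h at 37 C, 5% CO2; lysed with saponin/Triton buffer containing SYBR Green I, incubated overnight in the dark, then read by fluorescence (485/535 nm). Normalized to 0.29 uM artemisinin and DMSO.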

Experiment [10] in a line: qHTS for differential inhibitors of proliferation of Plasmodium falciparum line W2 (AID 1883).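 Also: parasites grown with compound for 72 h before lysis and staining.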 Also: potency is read from the fitted curve at half-maximal effect.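 As to activity change, negative = inhibition: 0% = vehicle wells and -100% = control inhibitor wells.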 To be noted: Potency: Plasmodium falciparum W2 proliferation inhibition.
Experiment [11] can be described thus: qHTS for differential inhibitors of proliferation of Plasmodium falciparum line HB3 (AID 1886).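 Also: parasites grown with compound for 72 h before SYBR Green readout.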 Also: potency is read from the fitted curve at half-maximal effect.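 As to activity change, negative = inhibition: plate controls were vehicle for no effect and reference inhibitor for full effect.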 Particulars: Potency: Plasmodium falciparum HB3 proliferation inhibition.
Experiment [12] is described as follows: qHTS Assay for Modulators of Human Peripheral Myelin Protein 22 (PMP22) Expression/Activity (AID 1967; active = well fitted curve in the direction sought with a large enough effect in the signal ratio; the % refers to the signal ratio;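 also: 0% = untreated cells and 100% end not stated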). In outline:
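Luminescence ratio of Pmp22 promoter-driven green luciferase to EF-alpha-driven red luciferase, in engineered mouse MSC80 Schwann cells, served as read-out. Compounds were incubated 24h; untreated cells defined 0% Activity; curves were classified by r2, magnitude and activity.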

Experiment [13] has as its target Ferritin light chain (Equus caballus) (UniProt P02791). The experiment in a line: qHTS Validation Assay for Identification of Novel General Anesthetics (AID 2323). Also: % is scaled to controls: 0 for no effect and ±100 for the full control effect. In outline: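 Fluorescence at 535 nm (excitation 380 nm) reported loss of 1-AMA binding to horse-spleen apoferritin (10 uM) in PBS with 50% saturated 1-aminoanthracene, after 10 min room-temperature incubation with compound; values from Hill fits of normalized response.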

For experiment [14], the target named is ATP-dependent DNA helicase Q1 (Homo sapiens) (UniProt P46063). In words: qHTS Validation Assay for Inhibitors of RecQ-Like Dna Helicase 1 (RECQ1) (AID 2353).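 Also: plate controls were DMSO vehicle for no effect and enzyme-free control for full effect.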 In outline: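 50 nM RECQ1T1 preincubated 15 min with compound in Tris pH 8.0 buffer with MgCl2, DTT, Tween-20 and 2.5 ug/ml poly(dI-dC); started with 200 nM TAMRA/BHQ-2 forked duplex and 2 mM ATP. Unwinding read as fluorescence (525/598 nm), two reads 2 h apart.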
ATP-dependent DNA helicase Q1 (Homo sapiens), sequence (P46063 whole entry, looked up): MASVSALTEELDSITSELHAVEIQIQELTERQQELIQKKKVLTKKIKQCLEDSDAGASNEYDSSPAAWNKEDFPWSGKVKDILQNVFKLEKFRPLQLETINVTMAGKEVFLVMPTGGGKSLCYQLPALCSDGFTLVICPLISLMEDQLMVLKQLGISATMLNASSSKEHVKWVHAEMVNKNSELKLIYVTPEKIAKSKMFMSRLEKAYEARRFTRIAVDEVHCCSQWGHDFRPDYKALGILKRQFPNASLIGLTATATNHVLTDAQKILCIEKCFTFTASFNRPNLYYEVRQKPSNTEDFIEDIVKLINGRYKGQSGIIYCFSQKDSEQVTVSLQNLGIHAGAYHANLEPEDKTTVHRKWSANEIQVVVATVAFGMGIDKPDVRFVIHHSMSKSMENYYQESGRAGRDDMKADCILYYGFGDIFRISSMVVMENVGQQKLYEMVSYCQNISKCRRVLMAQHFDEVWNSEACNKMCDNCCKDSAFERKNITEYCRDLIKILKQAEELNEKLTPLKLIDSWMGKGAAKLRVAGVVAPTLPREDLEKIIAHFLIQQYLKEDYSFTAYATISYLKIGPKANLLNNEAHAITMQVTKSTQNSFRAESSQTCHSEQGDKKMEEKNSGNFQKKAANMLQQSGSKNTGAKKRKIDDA

The target in experiment [15] is DNA repair nuclease/redox regulator APEX1 (Homo sapiens) (UniProt P27695). The experiment in a line: qHTS Validation Assay for Inhibitors of the Human Apurinic/apyrimidinic Endonuclease 1 (APE1) (AID 1705;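 also: TAMRA fluorescence gain over two minutes as APE1 cuts a quenched THF abasic duplex; % is scaled to controls: 0 for no effect and ±100 for the full control effect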). In outline: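 qHTS, 1536-well. APE1 + cpd 15 min RT → 50 nM TAMRA/BHQ-2 THF-abasic dsDNA substrate → kinetic fluorescence, 3 reads/60 s; delta(read3−read1) = reaction progress. No-enzyme buffer = negative control.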
DNA repair nuclease/redox regulator APEX1 (Homo sapiens), sequence (P27695 whole entry, looked up): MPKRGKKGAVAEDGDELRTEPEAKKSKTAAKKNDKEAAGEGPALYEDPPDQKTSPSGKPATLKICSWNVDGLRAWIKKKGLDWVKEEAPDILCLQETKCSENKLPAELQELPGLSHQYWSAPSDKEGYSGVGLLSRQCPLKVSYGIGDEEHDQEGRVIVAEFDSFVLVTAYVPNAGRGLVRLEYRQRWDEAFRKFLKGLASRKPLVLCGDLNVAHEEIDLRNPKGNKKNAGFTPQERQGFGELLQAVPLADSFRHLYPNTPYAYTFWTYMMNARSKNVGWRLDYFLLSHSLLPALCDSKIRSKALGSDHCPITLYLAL

Experiment [16] deals with RecQ-like DNA helicase BLM (Homo sapiens) (UniProt P54132). In words: qHTS Validation Assay for Inhibitors of Bloom's syndrome helicase (BLM) (AID 2364).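 Also: plate controls were DMSO vehicle for no effect and enzyme-free control for full effect.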 In outline: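 BLM 50 nM in 25 mM Tris-HCl pH 8.0, 5 mM NaCl, 2 mM MgCl2, 1 mM DTT, 0.01% Tween-20, 2.5 ug/ml poly(dI-dC); 15 min cpd preinc, RT. Start: 200 nM forked DNA + 2 mM ATP (final). TAMRA read, 2 reads 2 h apart.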
RecQ-like DNA helicase BLM (Homo sapiens), sequence (P54132 whole entry, looked up): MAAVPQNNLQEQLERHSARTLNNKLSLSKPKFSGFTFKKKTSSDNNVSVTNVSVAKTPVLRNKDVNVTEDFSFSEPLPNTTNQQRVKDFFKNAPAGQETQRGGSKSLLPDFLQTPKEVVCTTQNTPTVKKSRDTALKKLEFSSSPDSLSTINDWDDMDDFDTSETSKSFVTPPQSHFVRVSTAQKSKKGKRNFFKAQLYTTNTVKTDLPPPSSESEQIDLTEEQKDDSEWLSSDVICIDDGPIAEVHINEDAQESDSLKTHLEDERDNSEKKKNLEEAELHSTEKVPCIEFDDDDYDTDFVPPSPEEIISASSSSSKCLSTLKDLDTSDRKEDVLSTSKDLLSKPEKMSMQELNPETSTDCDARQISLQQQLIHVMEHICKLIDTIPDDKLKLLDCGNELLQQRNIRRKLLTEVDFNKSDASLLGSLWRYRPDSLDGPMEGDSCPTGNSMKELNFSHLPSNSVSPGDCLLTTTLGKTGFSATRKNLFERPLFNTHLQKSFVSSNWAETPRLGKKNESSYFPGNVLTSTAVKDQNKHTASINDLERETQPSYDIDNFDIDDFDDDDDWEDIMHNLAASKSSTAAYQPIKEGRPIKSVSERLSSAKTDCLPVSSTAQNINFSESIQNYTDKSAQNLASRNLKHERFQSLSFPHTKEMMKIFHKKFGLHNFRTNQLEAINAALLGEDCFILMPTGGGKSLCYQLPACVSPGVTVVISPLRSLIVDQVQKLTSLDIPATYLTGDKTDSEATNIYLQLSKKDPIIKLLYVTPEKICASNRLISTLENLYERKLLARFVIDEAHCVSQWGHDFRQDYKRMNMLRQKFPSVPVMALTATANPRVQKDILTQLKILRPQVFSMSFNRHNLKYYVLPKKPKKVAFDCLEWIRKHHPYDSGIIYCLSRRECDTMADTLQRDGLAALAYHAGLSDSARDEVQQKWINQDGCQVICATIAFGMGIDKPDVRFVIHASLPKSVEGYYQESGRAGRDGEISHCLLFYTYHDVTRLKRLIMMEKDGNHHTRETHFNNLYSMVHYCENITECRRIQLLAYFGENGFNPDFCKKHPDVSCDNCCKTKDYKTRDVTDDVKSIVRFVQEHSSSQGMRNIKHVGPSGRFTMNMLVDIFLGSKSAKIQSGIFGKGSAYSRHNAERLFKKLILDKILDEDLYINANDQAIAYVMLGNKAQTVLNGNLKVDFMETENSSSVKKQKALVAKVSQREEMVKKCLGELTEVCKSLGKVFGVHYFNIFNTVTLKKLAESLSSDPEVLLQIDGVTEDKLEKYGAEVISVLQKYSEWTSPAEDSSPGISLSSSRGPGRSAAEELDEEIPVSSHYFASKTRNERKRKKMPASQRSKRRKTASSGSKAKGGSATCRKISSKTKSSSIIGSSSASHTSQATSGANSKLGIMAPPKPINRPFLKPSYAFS

The target of experiment [17] is alpha-glucosidase (Oryza sativa, rice) (UniProt Q653V4). The experiment in a line: Counterscreen for Glucocerebrosidase Inhibitors: qHTS Assay for Rice alpha-Glucosidase at pH 5.0 (AID 997).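 Also: 0% = full activity with enzyme and -100% = basal without enzyme.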 In a few lines:
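Rice alpha-glucosidase (4 nM final) with 400 uM 4-methylumbelliferyl-alpha-D-glucopyranoside in citrate buffer pH 5.0, 20 min at room temperature, stopped at pH 10; fluorescence 365/440 nm, compounds 0.7 nM–77 uM, AC50 from Hill fits.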

Where [18] appears, read: measured here: cell count channel max response.
Where [19] appears, read: measured here: lipid channel max response.

Ferritin light chain (Equus caballus), sequence (P02791 2-175 limits assumed): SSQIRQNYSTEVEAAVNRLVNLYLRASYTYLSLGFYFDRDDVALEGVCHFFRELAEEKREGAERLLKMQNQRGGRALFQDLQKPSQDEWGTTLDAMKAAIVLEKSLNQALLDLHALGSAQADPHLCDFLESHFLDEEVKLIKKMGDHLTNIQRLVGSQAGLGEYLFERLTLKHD

In the case of `C=CC(N)CCC(=O)O` (centres undefined), the compound was classed as inactive in experiment [1] and in experiment [12]. Further, in experiment [2], the activity change, negative = inhibition was 4.04% (inactive). Further, the max response in experiment [2] (setting [18]) was found to be 13.5%; in experiment [2] (setting [19]), 19.4%. For the same compound, the Potency result in experiment [3], in experiment [4], in experiment [5], in experiment [6], in experiment [7] and in experiment [8] was “inactive” throughout. Besides, the Potency entry in experiment [9], in [10], in experiment [11], in experiment [13] and in [14] was “inactive” each time.

For `CN1CCc2cc(O)c(O)cc2C(c2ccccc2)C1` (centres undefined), the call in experiment [1] was inactive. In addition, the activity change, negative = inhibition in [2] is -0.441% (inactive). For the same compound, the values for the max response in [2] (setting [18]) and in experiment [2] (setting [19]) were 31.9% and 29.5%, respectively. Besides, the Potency entry in experiment [15], in experiment [3], in experiment [4], in experiment [13] and in experiment [14] was “inactive” each time. For the same compound, the Potency in [5] was 11.2 µM (active); in experiment [6], 10 µM (active); in experiment [8], 12.6 µM (active); in experiment [10], 10 µM (active); in [11] it was 12.6 µM (active).

With `Cc1ccccc1CNc1ncnc2c1ncn2C1OC(CO)C(O)C1O` (centres undefined), in experiment [1], the compound was classed as inactive. In addition, in experiment [2], the activity change, negative = inhibition was 0.209% (inactive). The max response in [2] (setting [18]) is -22.5%; in experiment [2] (setting [19]) it was -21.9%. For the same compound, the Potency result in [15], in experiment [3], in [5], in experiment [6], in experiment [7] and in experiment [8] was “inactive” throughout. The Potency entry in [9], in experiment [10], in experiment [11], in experiment [13] and in [14] was “inactive” throughout.

As for `O=C(O)c1cc(=O)c2c(Cl)cc(Cl)cc2[nH]1`, the result in [1] and in experiment [12] was inactive. In addition, the Potency result in experiment [15], in experiment [3], in [4], in experiment [5], in experiment [6] and in experiment [7] was “inactive” in each case. Moreover, the Potency entry in [8], in experiment [9], in [10], in experiment [11], in [13] and in experiment [14] was “inactive” throughout.

Take `CC(=O)N[C@H](C(=O)O)C(C)(C)SN=O`: the outcome in experiment [1] and in experiment [12] was inactive. Further, the Potency entry in [15], in experiment [3], in experiment [4], in [5], in experiment [6] and in experiment [7] was “inactive” in each case. The Potency result in experiment [8], in experiment [9], in experiment [10], in [11], in experiment [13] and in [14] was “inactive” throughout. The Potency result in [16] was “inactive”.

In the case of `CN1[C@@H](CC(=O)c2ccccc2)CCC[C@H]1C[C@H](O)c1ccccc1`, the call in [1] and in [12] was inactive. Also, the activity change, negative = inhibition in [2] is -1.25% (inactive). Besides, the max response was found to be 24.6% in experiment [2] (setting [18]) and 23.7% in [2] (setting [19]). In addition, the Potency entry in experiment [15], in experiment [3], in experiment [13], in experiment [14] and in experiment [16] was “inactive” throughout.

As for `CN1CCc2cc(NC(=O)Nc3cccnc3)ccc21`, the compound was classed as inactive in [1]. For the same compound, in experiment [2], the activity change, negative = inhibition was 0.252% (inactive). Also, the max response in [2] (setting [18]) came out at 32.8%; in experiment [2] (setting [19]), 37.5%. Further, the Potency entry in experiment [3], in [7], in [8], in [9], in experiment [13] and in experiment [14] was “inactive” each time.

Take `COc1cc2c(CCNC(C)=O)c[nH]c2cc1Cl`: the result in experiment [17], in experiment [1] and in experiment [12] was inactive. Moreover, the activity change, negative = inhibition in [2] was -11.4% (inactive). The max response in [2] (setting [18]) is -19%; in experiment [2] (setting [19]) it was -30.9%. Further, the Potency entry in experiment [15], in [3], in experiment [5], in experiment [6], in experiment [7] and in experiment [8] was “inactive” each time. The Potency result in [9], in experiment [13] and in experiment [14] was “inactive” throughout.
